# PubChem BioAssay (EPA / NIEHS)
# Results filed as inconclusive are left out. Calls of active or inactive are those of the source. The calls were made as follows: active = hit-call score of the fitted dose curve at least 0.9, where 1 is the maximum; inconclusive = response in the unintended direction; inactive = score below 0.9.
# Read-out: Broad substrate specificity ATP-binding cassette transporter ABCG2 (Homo sapiens) (UniProt Q9UNQ0)
# Test: CLD_ABCG2_48hr: CellzDirect (CLD) Gene Expression Assay for ABC Transporter (ABCG2) at 48 hours (AID 2283704);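 as to AC50: potency for induction of ABCG2 mRNA above the DMSO baseline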
# Protocol: CLD_48hr is a cell-based, multiplexed-readout assay that uses hepatocyte, a human liver primary cell, with measurements taken at 48 hours after chemical dosing in a 96-well plate.CLD_ABCG2_48hr is one of 16 assay component(s) measured or calculated from the CLD_48hr assay. It is designed to make measurements of mRNA induction, a form of inducible reporter, as detected with chemiluminescence signals by Quantitative Nuclease Protection Assay (qNPA) technology.Data from the assay component CLD_ABCG2_48hr was analyzed at the endpoint, CLD_ABCG2_48hr, in the positive analysis fitting direction relative to DMSO as the negative control and baseline of activity. Using a type of inducible reporter, gain-of-signal activity can be used to understand changes in the reporter gene as they relate to the gene ABCG2. Furthermore, this assay endpoint can be referred to as a primary readout. To generalize the intended target to other relatable targets, this assay endpoint is annotated to the transporter intended target family, where subfamily is ABC transporter.
# Human hepatocyte cultures were treated daily for two consecutive days with fresh dosing solutions containing appropriate concentrations of the 320 ToxCast chemicals (chemical identities were blinded to CellzDirect and other ToxCast collaborators), vehicle control (0.2% DMSO), and positive control inducers as summarized in Table 1. Due to the large number of treatment groups and chemicals examined, the ToxCast chemicals were divided into two groups (spanning two independent cultures of hepatocytes from separate donor preparations (Hu778: ToxCast plates 1 and 2; Hu776: ToxCast plates 3 and 4). Each preparation of human hepatocyte cultures was treated with respective vehicle control, medium only control, set of six positive controls/reference chemicals for the five hepatic receptor pathways, and a subset of eight of the ToxCast chemicals (indoxacarb, pyrithiobac-sodium, norflurazon, cyhalofop-butyl, methomyl, thiram, acetochlor, and propiconazole). These replicate data, coupled with internal replicates designed within the blinded ToxCast chemical library, provided additional data to evaluate interindividual differences between hepatocyte preparations and their potential impact on chemical profiles.Cell morphology and integrity were evaluated using phase-contrast microscopy as an indicator of hepatocyte cell health (Tyson & Green, 1987). Cultures for each treatment group (i.e., media, vehicle [0.2% DMSO], positive control inducers [multiple concentrations], and the ToxCast chemicals [multiple concentrations]) were observed and cell morphology was assessed relative to vehicle control cultures at each harvest time point (0, 6, 24, or 48 h). […] Images were evaluated at the conclusion of the study to assess changes in cell integrity and account for the effects of chemical exposure on uncharacteristic changes in concentration-dependent gene expression profiles. The results from these determinations of apparent cytotoxicity were annotated (yes/no) alongside the corresponding qNPA data for reference.At the conclusion of each treatment period, hepatocyte cultures (96-well) were washed with 1 volume of HBSS, lysed by addition of 25 ul ArrayPlate lysis buffer (HTG, Tucson, AZ), and 70 ul/well of Denaturation Oil, denatured by incubation at 95C for 10 min, and frozen at approximately -70C until analysis by nuclease protection assay (qNPA) (Roberts et al., 2007). For qNPA analysis, cell lysates were thawed at 50C for approximately 30 min, qNPA probes were added, and samples were incubated at 95C for 10 min to begin the detection process by denaturing the target RNA, dissociating the duplexes and secondary structure hybridization. At the conclusion of the hybridization period, S1 nuclease reagent was added to each sample to digest all nonprotected nucleotides at 50C for 60-90 min. […]
# Chain of Broad substrate specificity ATP-binding cassette transporter ABCG2 (Homo sapiens) (Q9UNQ0 whole entry, looked up): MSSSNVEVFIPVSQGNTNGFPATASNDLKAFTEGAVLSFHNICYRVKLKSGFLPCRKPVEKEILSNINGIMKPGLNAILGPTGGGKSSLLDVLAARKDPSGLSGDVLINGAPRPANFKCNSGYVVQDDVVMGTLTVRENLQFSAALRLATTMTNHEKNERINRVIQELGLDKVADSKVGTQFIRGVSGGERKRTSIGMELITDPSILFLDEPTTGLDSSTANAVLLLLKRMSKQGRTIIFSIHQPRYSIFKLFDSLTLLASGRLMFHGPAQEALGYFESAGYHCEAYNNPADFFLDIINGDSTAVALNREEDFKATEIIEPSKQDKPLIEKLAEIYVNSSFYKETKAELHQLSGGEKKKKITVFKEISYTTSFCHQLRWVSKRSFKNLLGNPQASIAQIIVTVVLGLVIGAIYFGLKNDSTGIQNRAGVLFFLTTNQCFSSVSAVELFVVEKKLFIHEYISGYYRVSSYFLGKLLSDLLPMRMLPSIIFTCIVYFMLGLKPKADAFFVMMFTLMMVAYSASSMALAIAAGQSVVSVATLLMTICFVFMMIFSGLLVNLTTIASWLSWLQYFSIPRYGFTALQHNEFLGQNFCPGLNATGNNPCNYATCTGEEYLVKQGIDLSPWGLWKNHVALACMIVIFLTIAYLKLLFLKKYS
Compound,outcome,AC50
CCCCCOC(=O)COc1cc(N2C(=O)C3=C(CCCC3)C2=O)c(F)cc1Cl,inactive,
CCOC(=O)NCCOc1ccc(Oc2ccccc2)cc1,inactive,
CCCOC(=O)NCCCN(C)C,inactive,
CSC(=O)c1cccc2nnsc12,inactive,
CC(C)(c1ccc(O)cc1)c1ccc(O)cc1,inactive,
CCOC(=O)C(C)Oc1ccc(Oc2nc3ccc(Cl)cc3o2)cc1 (centres undefined),inactive,
CC1(C)C(C=C(Cl)Cl)C1C(=O)OCc1cccc(Oc2ccccc2)c1 (centres undefined),inactive,
CCCN(CCC)C(=O)SCC,inactive,
COC(=O)c1ccc(I)cc1S(=O)(=O)NC(=O)Nc1nc(C)nc(OC)n1,inactive,
COc1c(Cl)ccc(Cl)c1C(=O)O,inactive,
C#CCOC(=O)[C@@H](C)Oc1ccc(Oc2ncc(Cl)cc2F)cc1,inactive,
COC(=O)c1ccccc1C(=O)O,inactive,
CCC(O)=C1C(=O)CC(C(=O)O)CC1=O (centres undefined),inactive,
CCNc1nc(N)nc(Cl)n1,inactive,
S=C(S)NCCNC(=S)S.[Mn+2].[S-]C([S-])=NCCN=C([S-])[S-].[Zn+2],,3.67 µM (active)
Cc1nn(C)c(Oc2ccccc2)c1C=NOCc1ccc(C(=O)OC(C)(C)C)cc1,inactive,
C=CCOC(Cn1ccnc1)c1ccc(Cl)cc1Cl (centres undefined),,34.9 µM (active)
CCCCC(CC)CN1C(=O)C2C3C=CC(C3)C2C1=O (centres undefined),inactive,
CC(C)(C)[C@@H](O)[C@@H](Cc1ccc(Cl)cc1)n1cncn1,inactive,
CCC(C)OC(=O)N1CCCCC1CCO (centres undefined),inactive,
S=C([S-])NCCNC(=S)[S-].[Mn+2],,3.4 µM (active)
COCCO,inactive,
N#CSCSc1nc2ccccc2s1,inactive,
CCOC(=O)COc1cc(-n2ncc(C(F)(F)F)c(C)c2=O)c(F)cc1Cl,inactive,
